# From PubChem BioAssay
# Values joined by “and” are separate entries in the source; they are usually repeats but may differ in a detail not shown here. Equal values may be shown once. For some of these results: Entries with a potency or affinity are not part of this list. The source holds several records for some structures; these can differ, active in one and inactive in another. Active and inactive are the calls of the source. Unless noted, no rule for the calls is given here.
# How the values were obtained:
# [1] = antimalarial activity against Dd2 strain (AID 2302;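 active = growth inhibition above 50% at the single 2 µM test dose, taken to imply half-maximal potency below 2 µM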;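 also: 0% = DMSO untreated growth and 100% = chloroquine plus artemisinin killed control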); conditions: P. falciparum Dd2 in RBCs, LDH growth readout, 72 h; at 2 µM; stronger effect = higher value
# [2] = HepG2 cytotoxicity, primary screen, cytotoxicity control for P. falciparum antimalarial project, cell-based, ATP luminescence (AID 2303;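 active = inhibition above 50%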;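 also: 0% = DMSO wells and 100% = digitonin-killed cells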); conditions: HepG2 viability, 24-48 h, at 10 µM, stronger effect = higher value
# [3] = biological target: L-lactate dehydrogenase (Plasmodium falciparum (isolate CDC / Honduras)) (UniProt Q27743); assay: PfLDH activity inhibition – cell lysate, 3D7 strain, counter-screen for P. falciparum growth inhibition project (AID 2304);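 also: 0% = vehicle and 100% = reference inhibitor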; conditions: P. falciparum 3D7 crude extract, LDH APAD/NBT absorbance; at 2 µM; stronger effect = higher value
# Sequence of L-lactate dehydrogenase (Plasmodium falciparum (isolate CDC / Honduras)) (Q27743 whole entry, looked up): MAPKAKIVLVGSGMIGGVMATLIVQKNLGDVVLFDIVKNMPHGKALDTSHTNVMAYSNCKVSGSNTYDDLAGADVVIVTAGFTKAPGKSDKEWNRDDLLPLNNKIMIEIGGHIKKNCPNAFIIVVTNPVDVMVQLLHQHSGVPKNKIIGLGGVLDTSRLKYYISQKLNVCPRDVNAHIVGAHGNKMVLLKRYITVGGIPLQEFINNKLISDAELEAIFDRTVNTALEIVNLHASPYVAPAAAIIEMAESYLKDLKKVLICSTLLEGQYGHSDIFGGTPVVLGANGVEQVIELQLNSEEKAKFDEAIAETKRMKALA
# [4] = inhibition of 3D7 malaria parasite growth – strain 3D7 (AID 2306);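 also: 0% = DMSO wells and 100% = chloroquine plus artemisinin control wells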; conditions: P. falciparum 3D7 erythrocytic growth, LDH absorbance, 72 h; at 2 µM; stronger effect = higher value
# [5] = biological target: Calcium-dependent protein kinase 1 (Plasmodium falciparum (isolate 3D7)) (UniProt P62344); assay: PfCDPK1 kinase inhibitors, biochemical, TCAMS library (AID 1159585; cut-off not given, nearly all actives have IC50 up to about 0.98 µM;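 also: inhibitors leave more ATP so luminescence rises with inhibition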); conditions: recombinant PfCDPK1, Kinase-Glo ATP depletion luminescence
# Sequence of Calcium-dependent protein kinase 1 (Plasmodium falciparum (isolate 3D7)) (P62344 whole entry, looked up): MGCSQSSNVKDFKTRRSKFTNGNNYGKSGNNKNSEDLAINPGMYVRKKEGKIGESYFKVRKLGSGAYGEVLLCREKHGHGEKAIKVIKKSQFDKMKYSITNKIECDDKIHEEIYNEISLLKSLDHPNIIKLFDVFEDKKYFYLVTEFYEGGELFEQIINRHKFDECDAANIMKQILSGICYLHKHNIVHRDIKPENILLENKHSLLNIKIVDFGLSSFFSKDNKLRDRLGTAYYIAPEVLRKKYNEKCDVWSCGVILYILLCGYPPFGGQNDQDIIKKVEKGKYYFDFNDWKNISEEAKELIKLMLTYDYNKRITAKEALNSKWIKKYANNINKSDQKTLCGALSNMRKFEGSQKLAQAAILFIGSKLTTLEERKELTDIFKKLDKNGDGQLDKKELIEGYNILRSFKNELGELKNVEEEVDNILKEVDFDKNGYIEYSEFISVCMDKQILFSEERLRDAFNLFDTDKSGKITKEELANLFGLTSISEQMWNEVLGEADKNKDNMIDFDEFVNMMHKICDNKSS
# [6] = biological target: Plasmodium falciparum protein kinase 6 (PK6, PF3D7_1337100) (UniProt Q8IDW1); assay: PfPK6 kinase inhibitors, biochemical, TCAMS library (AID 1159586); conditions: recombinant PfPK6, Kinase-Glo ATP depletion luminescence
# Sequence of Plasmodium falciparum protein kinase 6 (PK6, PF3D7_1337100) (Q8IDW1 1-305): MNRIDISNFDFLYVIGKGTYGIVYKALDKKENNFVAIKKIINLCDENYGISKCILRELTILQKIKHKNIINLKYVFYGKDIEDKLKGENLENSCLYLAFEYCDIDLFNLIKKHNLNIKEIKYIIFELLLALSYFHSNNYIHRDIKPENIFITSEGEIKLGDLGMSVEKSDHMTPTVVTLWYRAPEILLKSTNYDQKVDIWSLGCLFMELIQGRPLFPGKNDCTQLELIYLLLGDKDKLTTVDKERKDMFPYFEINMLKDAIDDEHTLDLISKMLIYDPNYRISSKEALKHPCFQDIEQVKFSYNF
# [7] = biological target: Protein kinase 7 (PK7), Plasmodium falciparum 3D7 (PF3D7_0213400) (UniProt Q7YTF7); assay: inhibition of Plasmodium PK7 catalytic activity – biochemical, TCAMS antimalarial set, Kinase-Glo luminescence (AID 1159587); conditions: recombinant PfPK7, Kinase-Glo ATP depletion luminescence
# Sequence of Protein kinase 7 (PK7), Plasmodium falciparum 3D7 (PF3D7_0213400) (Q7YTF7 1-343): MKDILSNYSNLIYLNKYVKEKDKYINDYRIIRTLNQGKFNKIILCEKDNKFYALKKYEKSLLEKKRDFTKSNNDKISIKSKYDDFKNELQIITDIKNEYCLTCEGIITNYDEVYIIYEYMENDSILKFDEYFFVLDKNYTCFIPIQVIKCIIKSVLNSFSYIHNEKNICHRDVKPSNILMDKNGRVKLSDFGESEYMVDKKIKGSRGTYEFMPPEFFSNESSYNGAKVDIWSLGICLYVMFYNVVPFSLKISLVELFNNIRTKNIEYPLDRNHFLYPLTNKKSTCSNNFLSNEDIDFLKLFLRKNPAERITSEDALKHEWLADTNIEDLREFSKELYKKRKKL
# [8] = biological target: Calcium-dependent protein kinase 4 (Plasmodium falciparum (isolate 3D7)) (UniProt Q8IBS5); assay: PfCDPK4 kinase inhibitors, biochemical, TCAMS library (AID 1159588; cut-off not given, nearly all actives have IC50 up to about 0.91 µM); conditions: recombinant PfCDPK4, Kinase-Glo ATP depletion luminescence
# Sequence of Calcium-dependent protein kinase 4 (Plasmodium falciparum (isolate 3D7)) (Q8IBS5 whole entry, looked up): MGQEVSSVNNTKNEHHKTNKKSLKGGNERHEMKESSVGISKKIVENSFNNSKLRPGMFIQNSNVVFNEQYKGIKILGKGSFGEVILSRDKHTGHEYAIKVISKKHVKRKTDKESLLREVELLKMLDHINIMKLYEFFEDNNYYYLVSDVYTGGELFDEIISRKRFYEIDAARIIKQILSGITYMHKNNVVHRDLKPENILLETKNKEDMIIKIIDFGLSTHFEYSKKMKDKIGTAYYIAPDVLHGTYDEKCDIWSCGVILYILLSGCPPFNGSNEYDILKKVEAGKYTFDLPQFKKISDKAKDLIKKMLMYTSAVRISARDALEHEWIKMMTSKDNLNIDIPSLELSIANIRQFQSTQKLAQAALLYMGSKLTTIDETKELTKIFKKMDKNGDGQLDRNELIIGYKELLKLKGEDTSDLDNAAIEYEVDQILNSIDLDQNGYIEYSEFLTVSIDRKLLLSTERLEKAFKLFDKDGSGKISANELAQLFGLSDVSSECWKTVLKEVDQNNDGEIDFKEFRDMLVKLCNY
Compound,growth inhibition [1],inhibition [2],inhibition [3],growth inhibition [4],outcome [5],outcome [6],outcome [7],outcome [8]
COc1ccc(CNCc2ccccc2)cc1-c1ccc(S(=O)(=O)NCCN2CCCC2)cc1,39% (inactive),38% (inactive),-1% (inactive),96% (active),inactive,inactive,inactive,inactive
CN(C)C(=O)C(CC(=O)NCc1ccccc1Cl)N(C)C (stereo not given) (tested in a mixture with another compound),2% (inactive),7% (inactive),-3% (inactive),96% (active),inactive,inactive,inactive,inactive
Clc1ccc2c(NN=Cc3cccnc3)ccnc2c1,86% (active),-9% (inactive),3% (inactive),100% (active),inactive,inactive,inactive,inactive
O=C(Nc1cccc(CN2CCCN(Cc3ccc(O)cc3)CC2)c1)c1cccc(Cl)c1,41% (inactive),10% (inactive),5% (inactive),96% (active),inactive,inactive,inactive,inactive
Oc1ccc(CCNc2nc(NCCCOc3ccccc3-c3ccc(F)cc3)nc(N3CCNCC3)n2)cc1,8% (inactive),30% (inactive),-1% (inactive),85% (active),inactive,inactive,inactive,inactive
Cc1sc2ccc(Cl)cc2c1S(=O)(=O)Nc1ccc2nccc(N3C[C@@H](C)N[C@@H](C)C3)c2c1,100% (active),17% (inactive),0% (inactive),100% (active),inactive,inactive,inactive,inactive
Cc1cccc2[nH]c(-c3ccc(-c4cccc(CN5CCCC5CN)c4)s3)nc12 (stereo not given),45% (inactive),20% (inactive),5% (inactive),91% (active),inactive,inactive,inactive,inactive
O=C(c1ccc(Cl)cc1)N1CCOC(CCN2CCC(c3ccccc3)CC2)(c2ccc(Cl)c(Cl)c2)C1 (stereo not given),68% (active),19% (inactive),3% (inactive),98% (active),inactive,inactive,inactive,inactive
COc1ccccc1N1CCN(Cc2cc(C(C)C)c(C)cc2O)CC1,98% (active),7% (inactive),2% (inactive),97% (active),inactive,inactive,inactive,inactive
CN(C)CCOc1cc(NC(=O)Nc2ccc(-c3ccncc3)c(C(F)(F)F)c2)ccc1Cl,79% (active),36% (inactive),3% (inactive),100% (active),inactive,inactive,inactive,inactive
NC1=NC(c2ccccc2)(c2cccc(O)c2)C(=O)N1CCCc1ccccc1 (stereo not given),38% (inactive) and 93% (active),-2% (inactive),-2% (inactive) and 4% (inactive),85% (active) and 98% (active),inactive,inactive,inactive,inactive
C[C@@H]1CN(c2nc(NCCc3ccc(O)cc3)nc(NCc3ccccc3-c3ccc(C(F)(F)F)cc3)n2)C[C@H](C)N1,68% (active),24% (inactive),7% (inactive),100% (active),inactive,inactive,inactive,inactive
O=C(NC1CC1)c1ccc(Cn2c(SCc3cccc(Cl)c3)nc3ccccc3c2=O)cc1,70% (active),2% (inactive),1% (inactive),90% (active),inactive,inactive,inactive,inactive
Cn1ncc2c3c(CCN4CCC(NCc5cc6c(cn5)OCCO6)CC4)c(Cl)cnc3ccc21,34% (inactive),1% (inactive),0% (inactive),95% (active),inactive,inactive,inactive,inactive
O=c1cc(NCCCNCc2cc(Cl)cc(Cl)c2OCc2ccccc2)[nH]c2ccccc12,50% (active),-4% (inactive),-2% (inactive),91% (active),inactive,inactive,inactive,inactive
CS(=O)(=O)c1ccc(CCNCc2ccc(-c3ccc(CN(C(=O)c4cccc(C#N)c4)C4CCN(Cc5ccccc5)CC4)cc3)nc2)cc1,56% (active),20% (inactive),1% (inactive),96% (active),inactive,inactive,inactive,inactive
COc1ccc(C2C(C(=O)Nc3ccccc3)=C(C)Nc3c(C(=O)Nc4ccccc4)cnn32)cc1 (stereo not given),66% (active),13% (inactive),-1% (inactive),85% (active),inactive,inactive,inactive,inactive
CC(C)C1CCc2nc(N)nc(N)c2C1 (stereo not given),-2% (inactive),70% (active),-5% (inactive),95% (active),inactive,inactive,inactive,inactive
N#CC(c1ccc(Br)cc1)c1ccc2c(C(F)(F)F)cc(C(F)(F)F)nc2n1 (stereo not given),98% (active),75% (active),-2% (inactive),101% (active),inactive,inactive,inactive,inactive
CCCn1c(Sc2ccc(C#N)c([N+](=O)[O-])c2)nnc1-c1cc(OC)cc(OC)c1,79% (active),24% (inactive),6% (inactive),98% (active),inactive,inactive,inactive,inactive
